# Measurements taken from ChEMBL document CHEMBL3988442, “University of Dundee, Small-Polar-MMV Screening Library” (2021).
# Assays:
# [1] = molecular target: T1, Aspartate--tRNA(Asp/Asn) ligase (Mycobacterium tuberculosis (strain ATCC 25618 / H37Rv)) (UniProt P9WFW3); assay: Assay for Asp RNA synthetase-1 from Mycobacterium tuberculosis; assay type: functional; design: scale not given: direction of the effect not stated beside the values; conditions: 30 µM; further: in the data most compounds retested in dose-response had high values
# T1 sequence (whole entry): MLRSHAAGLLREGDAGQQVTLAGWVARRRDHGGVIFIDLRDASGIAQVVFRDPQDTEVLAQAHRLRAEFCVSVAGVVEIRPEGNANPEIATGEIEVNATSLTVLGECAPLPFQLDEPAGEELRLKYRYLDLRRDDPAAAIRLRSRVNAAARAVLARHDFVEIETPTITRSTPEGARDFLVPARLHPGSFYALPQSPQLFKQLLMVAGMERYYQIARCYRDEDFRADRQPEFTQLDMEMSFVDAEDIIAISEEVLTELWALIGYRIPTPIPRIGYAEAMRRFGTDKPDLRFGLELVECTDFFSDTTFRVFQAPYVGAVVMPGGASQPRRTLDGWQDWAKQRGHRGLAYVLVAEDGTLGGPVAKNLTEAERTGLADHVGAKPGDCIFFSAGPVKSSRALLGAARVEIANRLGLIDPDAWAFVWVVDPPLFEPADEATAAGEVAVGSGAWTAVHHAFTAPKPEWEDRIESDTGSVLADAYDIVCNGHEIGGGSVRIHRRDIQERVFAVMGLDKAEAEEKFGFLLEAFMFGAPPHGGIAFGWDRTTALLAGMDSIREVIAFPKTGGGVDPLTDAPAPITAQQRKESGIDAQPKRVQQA
# [2] = molecular target: Shiga toxin 2 (Escherichia coli O157:H7) (UniProt P09385+P09386); assay: E. coli 0.157:H7 Shiga Toxin SOP - stx2 screening assay; assay type: functional; design: scale not given: direction of the effect not stated beside the values; conditions: 30 µM
Compound,Percent Effect [1],Percent Effect [2]
Cc1nn(C)cc1-c1cc(C(F)(F)F)c2c(C)nn(CC(=O)O)c2n1,4.84%,34.1%
CC(=O)N1CCC(C(=O)N(C)[C@@H]2CCC[C@@H](N3CCCC3)[C@@H]2O)CC1,1.35%,-6.16%
CC(C)(O)CN1CCN(C(=O)c2cccnc2O)CC1,-6.95%,9.08%
COC(=O)c1ccc2ccn(CC3CCCO3)c(=O)c2c1 (centres undefined),7.1%,6.53%
CC(C)c1noc(CCC(=O)NCC2CCOC2)n1 (centres undefined),-0.573%,-7.84%
CC(C)NS(=O)(=O)c1cc(C(=O)O)cc(-c2ccc(CN(C)C)cc2)c1,-3.46%,-20.1%
O=C(Cc1c[nH]c2ccccc12)N1CCC(Nc2cccnn2)CC1,1.83%,-4.79%
CC(CN1CCOCC1)NCc1nncn1C1CCCCC1 (centres undefined),0.0836%,-15.5%
Cc1cc(CN(C)C(=O)c2ccc(F)cc2Br)no1,0.189%,-57%
Cc1nc([C@@H]2C[C@@H]3CCN(C(=O)c4ccnnc4)C[C@H]3O2)sc1C,4.24%,-9.81%
COc1c(C2CCCN2CC(=O)Nc2nc(C)cs2)c(C)nn1C (centres undefined),-3%,-14.6%
CNc1nc(C2CCCN2C(C)=O)nc2c1CCN(CC1CC1)C2 (centres undefined),1.43%,-7.13%
CCCNC(=O)CN1CCC(C(=O)Nc2cnn(CC)c2)CC1,0.927%,20.3%
Cc1nc(CN2CCc3ncnc(-c4ccc(F)cc4)c3CC2)cs1,-0.199%,5.58%
CC(C)(C)c1nnc(CN2CCOC(Cn3cncn3)C2)o1 (centres undefined),0.0111%,8.96%
O=C(c1ccc2c(c1)CCCC2)N1CCOCC1c1ncon1 (centres undefined),-2.09%,0.194%
O=C1NCCN1C1CCCN(Cc2coc(-c3ccc(F)cc3)n2)C1 (centres undefined),-2.94%,-27.1%
O=C(CN1CCCCC1Cn1cncn1)NC1CCN(C2CC2)CC1 (centres undefined),-0.234%,-4.41%
CCn1cc(CN2CCCN(C(=O)c3ccn(C)c(=O)c3)CC2)cn1,1.33%,-0.744%
O=C(O)C1(Cc2cc(-c3ccc(F)cc3F)no2)CCOCC1,0.819%,-13.5%
COc1ccc(OC)c(NC(=O)N2CCCC2c2ccco2)c1 (centres undefined),-4.36%,0.199%
Cn1cnc2c1CCN(Cc1cccc(OCC(N)=O)c1)C2,-4.08%,-24.5%
Cc1cnn(CCNCc2nnc(C3CC3)o2)c1,4.75%,-42.1%
CC(C)c1nc(CC(=O)Nc2nc(CN3CCCCCC3)cs2)cs1,-0.836%,-37.6%
O=C(c1cnc(C2CC2)s1)N1CCCC(n2cccn2)C1 (centres undefined),-2.52%,24.9%
CCOCC1CN(S(=O)(=O)N(C)C)Cc2cnn(C)c21 (centres undefined),-3.4%,6.68%

Compound,Percent Effect [1],Percent Effect [2]
Cc1ccc(-c2cc(CNC(=O)N3CCOC(C)C3)on2)cc1 (centres undefined),0.699%,9.22%
Cc1cc(Nc2nc(C)cs2)nc(C2CCCCN2CCO)n1 (centres undefined),0.7%,-34.2%
Cc1ccccc1CSCCn1nc2ccccn2c1=O,-1.33%,26.4%
COc1ccc(CN2CCC3(CC2)CCN(CC(C)C)C3=O)cc1,-3.87%,3.87%
O=C(c1ccoc1)N1CCC2(CC1)C(=O)Nc1ccccc12,-1.51%,-2.64%
CCc1nc(C)ncc1C(=O)N1CCCC(n2nc(C)nc2C)C1 (centres undefined),-3.03%,0.321%
O=C(Cc1ccc2c(c1)CCO2)N1CCN(c2cnccn2)CC1,-4.06%,-23.3%
CC(C)c1nc(C2CCCN2C(=O)c2cnc[nH]2)no1 (centres undefined),0.204%,26.7%
CN(C)CC1CSCCCN1C(=O)c1ccc(=O)[nH]c1 (centres undefined),0.539%,3.65%
COCCN1CCC(CNC(=O)C2(c3cccc(C)c3)CC2)CC1,5.2%,-5.28%
CNc1cccc(C2CCCN(C(C)=O)C2)n1 (centres undefined),7.52%,23.2%
Cc1cccc(CN(Cc2ccc(C)o2)C2CC(C)(C)NC(C)(C)C2)n1,-1.8%,3.65%
CCCc1noc(CCC(=O)N2CCCC2c2noc(C3CC3)n2)n1 (centres undefined),-2.66%,6.31%
CNC(=O)CCNC(=O)c1cccc(Cn2nc(C)cc2C)c1,-3.31%,-15.4%
O=S(=O)(N1CCCC1)N1CCCCC1CCc1ccccc1 (centres undefined),1.42%,10.8%
CC(C)Nc1nc2c(cc1C(=O)NCC1CC1)CCNCC2,0.611%,2.86%
CN1CCCN(c2nccc(-c3c[nH]nc3C3CCCCC3)n2)CC1,14.1%,-32.4%
CCc1csc(C2CCCN(C(=O)c3ccnc(N(C)C)c3)C2)n1 (centres undefined),1.86%,-14.7%
Cc1ccc(-n2nnc(CC(=O)N3CCOCC3)c2C)cc1,2.26%,-28%
CCC1CN(c2nnc(C)c(C)c2C#N)CCO1 (centres undefined),0.1%,11.9%
CC(c1cccc(S(N)(=O)=O)c1)N(C)CCOc1ccccc1 (centres undefined),0.185%,-29.3%
C[C@H]1C[C@@H]2CCN(C(=O)c3ccncn3)C[C@H]2O1,4.15%,-27.6%
Cn1cc(C(=O)N2CCCC(n3cccn3)C2)c2ccccc21 (centres undefined),-0.132%,-6.71%
COCCN(Cc1ccoc1)C(=O)c1c(F)cccc1Cl,-3.31%,5.86%
Cc1ccccc1-c1cncc(C2CCN(C)CC2)n1,2.52%,-4.06%
CN(C)c1ccc(CCNC(=O)NCc2ccc(N(C)C)nc2)cc1,2.84%,5.6%

Compound,Percent Effect [1],Percent Effect [2]
CN(Cc1noc(C2CC2)n1)C1CCN(Cc2ccncc2)C1 (centres undefined),-0.189%,-32.1%
CCc1cnc(N)nc1NCCN1CCCCC1,0.268%,-30.3%
Cc1cc(C)n(CC2CCCN2C(=O)CCc2cscn2)n1 (centres undefined),-0.678%,17%
N#Cc1c(F)cccc1N1CCC(NS(=O)(=O)c2cccs2)CC1,10.6%,-25.2%
Cc1nc(CN(C)C2CCN(Cc3nc4ccccc4s3)C2)no1 (centres undefined),-0.253%,0.376%
Cc1ccc(NC2CCN(C(=O)CCNS(C)(=O)=O)CC2)nn1,-2.45%,-0.275%
O=C(c1cnco1)N1C[C@@H]2CC[C@H](Oc3ccccc3F)[C@@H]2C1,-1.03%,-75.8%
COc1ccccc1CC(=O)N1CCC(NCc2cccnc2)CC1,1.11%,22.4%
CC(C)Oc1ncc(C(=O)N2CCC(NC(=O)C3CC3)CC2)cc1Cl,-4.56%,-46.9%
Cc1cccc(OCCC(=O)NCC(C)(C)C(N)=O)c1,0.144%,31.1%
Cc1nc(N2CCCCC2)ncc1C(=O)N1CC(C)(C)[C@@](C)(O)C1,4.7%,3.19%
CCc1nccn1C1CCCN(C(=O)Cc2n[nH]c3ccccc23)C1 (centres undefined),0.83%,13.1%
CN(C)c1cncc(C2CCN(C(=O)CO)CC2)n1,2.1%,7.95%
COCCNC(=O)Cn1nc(C(C)C)c2cnn(C(C)(C)C)c2c1=O,-1.87%,5.6%
OC(CN1CCN(Cc2nnc(C3CC3)o2)CC1)c1ccccc1 (centres undefined),-1.28%,6.16%
COc1ccccc1OCC(=O)Nc1ncccc1Cl,-0.641%,1.67%
O=C1CC2(CCCCC2)CC(=O)N1CC(O)COCc1ccc(Cl)cc1 (centres undefined),0.607%,11%
COc1ccc(C(C)N2CCN(Cc3nccn3C)CC2)cc1Cl (centres undefined),-0.0303%,16%
CCN1CCOC(CNCc2ccccn2)C1 (centres undefined),1.04%,12.2%
CCn1nc(C)c2ccn(CC(=O)NC3CCCC3)c(=O)c21,4.68%,12.1%
O=C(Cn1nc2c(cc1=O)CCCC2)N[C@@H](C(=O)O)c1ccccc1,-1.42%,-35.6%
Cc1ccc(CNCc2ccc(-n3nc(C)cc3C)nc2)cc1,1.23%,22.8%
Cc1nn(C)c(C)c1C1CCCN1Cc1nc(C)c2ccccc2n1 (centres undefined),0.742%,10.8%
Cc1ncncc1C(=O)Nc1cnn(CC(=O)NC2CCCC2)c1,-6.25%,-10.6%
Cc1cc(NC(=O)CN2CCc3cnc(C)nc3C2)on1,-1.18%,-34.7%
O=C(c1cccn1Cc1cccs1)N1CCN(C2CC2)CC1,-1.4%,-1.86%

Compound,Percent Effect [1],Percent Effect [2]
Cc1cnn(CC2CCCCN2Cc2nnc(-c3ccco3)o2)c1 (centres undefined),11.6%,2.18%
O=C(CCNC(=O)C1CCCC1)NCc1cccnc1-n1cncn1,0.59%,23.7%
NS(=O)(=O)CCNC(=O)c1nnn(-c2ccc(F)cc2)c1C1CC1,-3.36%,-8.62%
CCN(Cc1cccc2c1OCO2)C(=O)C(C)c1cccnc1 (centres undefined),1.18%,-4.53%
CN(C)c1ccc(CNc2cncc(-n3cccn3)n2)cc1,-4.37%,-28%
Cc1ccc(C(=O)NS(=O)(=O)c2cccc3cnccc23)c(=O)[nH]1,1.11%,1.19%
O=C(c1ccc[nH]1)N1CCc2c(COCC3CC3)cncc2C1,-0.626%,1.55%
COCCO[C@H]1CCN(C(=O)c2ccc[nH]2)[C@H]1Cc1ccncc1,-0.0147%,-2.78%
Fc1ccc(-c2nnc(CN3CCn4c(nnc4C4CC4)C3)o2)cc1,3.19%,-26.1%
CC(=O)NCc1ccc(C(=O)N2CCCC2c2cnn(C)c2)o1 (centres undefined),1.21%,21.1%
CCOc1cc(C)nc(N2CCN(C(=O)c3ccc[nH]3)CC2)n1,-0.0874%,29.4%
CC(C)(O)CN1CCN(C(=O)c2sccc2C2CC2)CC1,0.16%,10.1%
CCc1cnc(CN(C(C)=O)C2CCN(CCS(C)(=O)=O)C2)o1 (centres undefined),-3.9%,-0.798%
COc1ccccc1CC(=O)NS(C)(=O)=O,-7.77%,0.472%
O=C(NCC1OCCc2cn(CC3CC3)nc21)c1ccsc1 (centres undefined),-3.57%,-12.1%
O=C(NCc1ccco1)C1CCCN1Cc1nc(-c2ccco2)no1 (centres undefined),3.58%,23.3%
Cn1cc(C(=O)NCc2cn3c(n2)CN(Cc2ccccn2)CC3)cn1,6.41%,-42%
CCC(NC(=O)c1ccco1)c1ccccc1OCC(=O)N1CCCC1 (centres undefined),0.611%,-10.6%
Cc1cncc(C(=O)N2CCCCC2c2nc(C)cs2)c1 (centres undefined),-9.59%,-42.4%
CS(=O)(=O)N1CCC2(CC1)CC(CC(=O)N1CCCC1)c1ccccc12 (centres undefined),5.87%,8.75%
Nc1nc(CN2CCOC(Cn3cncn3)C2)nc2ccccc12 (centres undefined),-1.84%,5.62%
CC(C)CN1CCCC2(CCN(C(=O)c3cnccn3)C2)C1 (centres undefined),1.03%,-7.5%
CCS(=O)(=O)N1CCc2c(cccc2NC(=O)NCCOC)C1,5.42%,6.78%
CCc1nnc(CNCC2CCCN2c2cccnn2)o1 (centres undefined),-1.12%,-52.3%
